Results filed as inconclusive are left out. The source made the active and inactive calls. Unless noted, calls come from the whole dose curve; as a rule, active = well fitted curve in the direction sought with a large enough effect; inconclusive = small, poorly fitted or top-dose-only effect, or another doubt; inactive = no such curve, though single readings can be large; an effect the other way counts as inactive or inconclusive.

Data on eight compounds can be found in PubChem BioAssay (NCATS).

A short description of assay [1]: Cell Viability - SK-N-SH (AID 435; calls by dose curve; note: potency is the fitted concentration of half-maximal effect). To be noted: SK-N-SH neuroblastoma cell viability qHTS. An outline of the steps: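 qHTS cytotoxicity: CellTiter-Glo ATP luminescence after 40 h compound exposure of human neuroblastoma SK-N-SH cells at 37 °C. AC50 derived by Hill-equation fitting, with DMSO as basal and 100 uM tamoxifen as full inhibition.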
For orientation: In qHTS, concentration-response curves come from the screen itself.

Assay [2] in a line: Cell Viability - N2a (AID 540).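 Note: plate controls were DMSO alone for no effect and tamoxifen control for full effect; nearly all actives have a fitted effect of over 45% in size.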 The following applies: N2a mouse neuroblastoma cell viability; activity change, negative = cytotoxicity: at 92.2 µM (top of the series). An outline of the steps: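 In this qHTS cytotoxicity screen, ATP-dependent luciferase luminescence reports viable N2a cells after a 40 hr compound exposure in complete culture medium. Potencies are AC50 values from standard Hill equation fits.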

Assay [3] is described as follows: Cell Viability - Renal Proximal Tubule (AID 545).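 Note: cells exposed to compound for 40 hours; nearly all actives have a fitted effect of over 40% in size.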 The following applies: renal proximal tubule cells viability; series mostly up to 91.7 µM. An outline of the steps:
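Viability taken as intracellular ATP (CellTiter-Glo luminescence) after 40 hr, 37 °C compound treatment of primary proximal tubule cells from rat kidney, 1000 cells/well; Hill-equation fits of qHTS concentration-response data gave AC50.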

A short description of assay [4]: Cellular Toxicity (caspase-3) Jurkat (AID 655).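 Note: cells exposed to compound for 16 h at 37 °C before reading.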 To be noted: Jurkat caspase-3 activation, luminescence; caspase-3 activation: at 92.2 µM (top of the series), DMSO = 0%, tamoxifen = 100%. An outline of the steps:
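Luminescent Caspase-Glo 3/7 read-out (20 min, room temperature) after 16 h compound treatment at 37 C of 5000 Jurkat cells per well. AC50 derived by Hill-equation fitting, scaled between DMSO basal and 100 uM tamoxifen stimulation.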

Assay [5] is described as follows: Cellular Toxicity (caspase-3) MRC-5 (AID 659). The following applies: MRC-5 cells, luminescence, normalized: DMSO 0%, 10 µM staurosporine 100%; series mostly up to 91.7 µM. The method in brief: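 Luminescent Caspase-Glo 3/7 read-out (1 h, room temperature) after a 16 h, 37 °C compound exposure of MRC-5 lung fibroblasts at 1500 cells/well. Concentration-response AC50 from Hill equation; 0% DMSO, 100% 10 uM staurosporine.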

Assay [6] has as its target Cytochrome P450 3A4 (Homo sapiens) (UniProt P08684). The assay is described as follows: qHTS Assay for Inhibitors and Substrates of Cytochrome P450 3A4 (AID 884). Note: % is set by controls: 0 for no effect and ±100 for the full control effect; nearly all actives have a fitted effect of over 50% in size. To be noted: recombinant CYP3A4, Luciferin-PPXE luminescence; series mostly up to 57.1 µM. The method in brief: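 Luminescent readout of luciferin produced by CYP3A4 (20 nM) dealkylation of Luciferin-PPXE, 25 uM (its KM). NADPH-driven reaction ran 60 min at RT after 10 min compound preincubation; data scaled to 57 uM ketoconazole as 100% inhibition.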

Assay [7] is described as follows: Cell Viability - LYMP2-001 (AID 921).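 Note: 0% = DMSO only and full inhibition = tetraoctylammonium bromide control wells; nearly all actives have a fitted effect of over 70% in size.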 The following applies: LYMP2-001 lymphoblastoid cell viability; series mostly up to 92.2 µM. The method in brief:
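Cellular ATP loss read by luciferase luminescence after 24 h compound exposure at 37 C in complete medium. LYMP2-001 lymphoblastoid cells, 2500/well; qHTS concentration-response data fitted with Hill equation for AC50.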

Assay [8] can be described thus: Cell Viability - LYMP2-005 (AID 967).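 Note: plate controls were DMSO only for no effect and 92 µM tetraoctylammonium bromide control for full effect.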 To be noted: LYMP2-005 lymphoblastoid cell viability; series mostly up to 92.2 µM. An outline of the steps: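 LYMP2-005 human lymphoblastoid cells (2500/well) were treated with compounds for 24 h at 37 C. Intracellular ATP was then measured by CellTiter-Glo luminescence after 30 min at room temperature. AC50 values came from Hill-equation fits of qHTS concentration-response data.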

The nature of assay [9]: Cell Viability - LYMP2-015 (AID 971).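 Note: 0% = DMSO only and full effect = 92 µM tetraoctylammonium bromide; nearly all actives have a fitted effect of over 55% in size.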 To be noted: LYMP2-015 lymphoblastoid cell viability; series mostly up to 92.2 µM. An outline of the steps:
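AC50 values reflect Hill-model fits of ATP-based luminescence (CellTiter-Glo) from a human lymphoblastoid line, 2500 cells/well, treated 24 hr at 37 C.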

Assay [10] is described as follows: Cell Viability - LYMP2-002 (AID 977).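 Note: plate controls were DMSO only for no effect and 92 µM tetraoctylammonium bromide for full effect.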 To be noted: LYMP2-002 lymphoblastoid cell viability, qHTS; series mostly up to 92.2 µM. An outline of the steps: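 Human lymphoblastoid cells (2500/well) in complete medium were preincubated 5 hr at 37 C, then exposed to compounds for 24 hr at 37 C. Intracellular ATP was read by CellTiter-Glo luminescence; AC50 came from Hill-equation concentration-response fits.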

The nature of assay [11]: Cell Viability - LYMP2-010 (AID 981). Note: % is set by controls: 0 for no effect and ±100 for the full control effect; nearly all actives have a fitted effect of over 55% in size. To be noted: LYMP2-010 lymphoblastoid cell viability, qHTS; series mostly up to 92.2 µM. The method in brief: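 This 24 hr viability screen uses LYMP2-010 lymphoblastoid cells, quantifies ATP via luciferase luminescence, and derives AC50 from Hill fits of qHTS concentration-response data.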
The nature of assay [12]: Cell Viability - LYMP2-020 (AID 986).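 Note: plate controls were DMSO only for no effect and tetraoctylammonium bromide at 92 µM for full effect; nearly all actives have a fitted effect of over 55% in size.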 The following applies: series mostly up to 92.2 µM. An outline of the steps:
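Cells at 2500 per well receive a 24 hr compound exposure at 37 C. Viability is measured as ATP-dependent luciferase luminescence, with AC50 modeled from qHTS concentration-response curves.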

A short description of assay [13]: Cell Viability - LYMP2-022 (AID 987).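 Note: 0% = DMSO alone and full effect = tetraoctylammonium bromide at 92 µM; nearly all actives have a fitted effect of over 55% in size.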 The following applies: LYMP2-022 lymphoblastoid cell viability; series mostly up to 92.2 µM. The method in brief: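 In this qHTS cytotoxicity screen, compound titrations were incubated 24 hr at 37 C with human lymphoblastoid cells in complete medium. Luciferase-based ATP luminescence provided the viability signal.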
The nature of assay [14]: qHTS assay for small molecule agonists of retinoid X receptor alpha signaling (AID 588544). The following applies: HEK293T RXRa-UAS-bla, beta-lactamase reporter, 18 h; 530 nm emission.
Assay [15] can be described thus: qHTS assay for small molecule antagonists of retinoid X receptor alpha signaling (AID 588546; active = well fitted inhibition curve with a large enough effect in the signal ratio, with a control signal flat, not every such curve was filed as active; the % refers to the signal ratio;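 note: cells stimulated with 9-cis-retinoic acid as agonist; % is set by controls: 0 for no effect and ±100 for the full control effect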). The following applies: HEK293T RXRa-UAS-bla, beta-lactamase ratio, antagonist mode; measured here: W530 green channel, cytotoxicity proxy. An outline of the steps: (§1)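 Beta-lactamase reporter inhibition, read as CCF4 fluorescence ratio (ex 405, em 460/530 nm) after 2 h at RT. HEK293T UAS-bla cells, 2500/well, were stimulated with 9-cis-RA at 500 or 100 nM final alongside test compound for 18 h at 37 C.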

In assay [16] the target is Retinoic acid receptor RXR-alpha (Homo sapiens) (UniProt P19793). The assay is described as above. To be noted: HEK293T RXRa-UAS-bla, beta-lactamase ratio, antagonist mode. An outline of the steps: as §1
Chain of Retinoic acid receptor RXR-alpha (Homo sapiens) (P19793 whole entry, looked up): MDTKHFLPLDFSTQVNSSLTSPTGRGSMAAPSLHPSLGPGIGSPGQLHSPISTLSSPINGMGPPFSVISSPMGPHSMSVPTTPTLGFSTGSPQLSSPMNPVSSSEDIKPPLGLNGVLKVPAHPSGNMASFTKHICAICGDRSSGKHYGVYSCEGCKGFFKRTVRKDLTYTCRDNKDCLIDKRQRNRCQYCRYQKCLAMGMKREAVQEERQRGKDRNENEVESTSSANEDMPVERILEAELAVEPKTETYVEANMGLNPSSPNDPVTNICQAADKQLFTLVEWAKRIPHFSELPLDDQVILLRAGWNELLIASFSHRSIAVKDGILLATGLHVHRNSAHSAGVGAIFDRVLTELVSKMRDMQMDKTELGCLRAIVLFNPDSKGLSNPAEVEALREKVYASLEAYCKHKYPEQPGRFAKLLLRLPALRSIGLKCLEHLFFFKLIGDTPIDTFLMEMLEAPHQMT
For assay [17], the target named is Tumor necrosis factor (Homo sapiens) (UniProt P01375). Kind of assay: qHTS assay to identify small molecules that stimulate Tumor Necrosis Factor-alpha (TNF-alpha) secretion (AID 651757; active = well fitted curve in the direction sought with a large enough effect in the signal ratio; the % refers to the signal ratio; note: 0% is about no effect). To be noted: Human cells, HTRF 665/615 ratio; series mostly up to 92.2 µM. The method in brief:
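Using 3000 THP-1 cells per well, compounds and controls were applied for 17 hrs at 37 C. Detection followed with two labeled anti-TNF-alpha antibodies (cryptate donor, XL665 acceptor) for 3 hr at room temperature, measured by TR-FRET.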

A short description of assay [18]: MultiTox-Fluor Cytotoxicity Assay - LYMP1-002 - Dead Cells (AID 960).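 Note: 0% = DMSO and 100% = tetraoctylammonium bromide; nearly all actives have a fitted effect of over 60% in size.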 The following applies: LYMP1-002 lymphoblastoid cells, dead-cell protease fluorescence; series mostly up to 46.1 µM. An outline of the steps:
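Concentration-dependent increases in membrane-leaked protease activity are quantified in LYMP1-002 cells after 16 hr treatment; values are normalized against DMSO and tetraoctylammonium bromide (15 uM) controls and AC50 derived by Hill modeling.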

In assay [19] the target is Thyroid hormone receptor beta (Homo sapiens) (UniProt P10828). Kind of assay: qHTS assay for small molecule agonists of thyroid hormone receptor beta signaling (AID 588545; calls by dose curve). To be noted: TR-UAS-bla GripTite HEK 293, beta-lactamase ratio, agonist mode, 18 h; series mostly up to 76.7 µM. The method in brief: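 HEK 293 TR-UAS-bla; agonist mode; 18 hrs, 37 C; CCF4, ex 405/em 460 and 530 nm; norm. T3 10 nM = 100%, DMSO = 0%; Hill fit → EC50, efficacy.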
Chain of Thyroid hormone receptor beta (Homo sapiens) (P10828 whole entry, looked up): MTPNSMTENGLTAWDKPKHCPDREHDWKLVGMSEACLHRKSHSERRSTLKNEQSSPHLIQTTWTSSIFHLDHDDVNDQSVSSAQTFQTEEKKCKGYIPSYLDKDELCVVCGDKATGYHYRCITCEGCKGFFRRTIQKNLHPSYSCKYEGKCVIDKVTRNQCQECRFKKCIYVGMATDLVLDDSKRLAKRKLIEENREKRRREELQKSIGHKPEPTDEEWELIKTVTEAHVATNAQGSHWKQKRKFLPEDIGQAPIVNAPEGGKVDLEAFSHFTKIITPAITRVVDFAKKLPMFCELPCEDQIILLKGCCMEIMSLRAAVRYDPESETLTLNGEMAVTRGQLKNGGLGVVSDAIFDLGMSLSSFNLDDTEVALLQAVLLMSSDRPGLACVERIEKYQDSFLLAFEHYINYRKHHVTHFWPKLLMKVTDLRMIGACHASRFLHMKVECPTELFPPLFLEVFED

Assay [20] shares this target. The assay is described as follows: qHTS assay for small molecule antagonists of thyroid hormone receptor beta signaling (AID 588547; active = well fitted inhibition curve with a large enough effect in the signal ratio, with a control signal flat, not every such curve was filed as active; the % refers to the signal ratio;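 note: cells stimulated with 0.4 nM T3 agonist during compound exposure; % is set by controls: 0 for no effect and ±100 for the full control effect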). To be noted: TR-UAS-bla HEK293, beta-lactamase ratio, antagonist mode, 18 h. The method in brief:
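Inhibition of T3-driven (0.4nM final) beta-lactamase reporter activity was measured over 0.59 nM to 92 uM compound after 18 h at 37 C. The cells were GripTite HEK293 TR-UAS-bla in charcoal/dextran-stripped serum, with CCF4 ratio read-out and IC50 from Hill fits.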

Chain of Tumor necrosis factor (Homo sapiens) (P01375 whole entry, looked up): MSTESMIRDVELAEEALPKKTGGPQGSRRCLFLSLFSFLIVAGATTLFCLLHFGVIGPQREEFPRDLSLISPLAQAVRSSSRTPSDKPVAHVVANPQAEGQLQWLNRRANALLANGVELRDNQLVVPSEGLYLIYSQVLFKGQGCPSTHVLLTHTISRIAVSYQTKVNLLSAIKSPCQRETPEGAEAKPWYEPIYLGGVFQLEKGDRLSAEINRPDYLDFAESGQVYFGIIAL
Chain of Cytochrome P450 3A4 (Homo sapiens) (P08684 whole entry, looked up): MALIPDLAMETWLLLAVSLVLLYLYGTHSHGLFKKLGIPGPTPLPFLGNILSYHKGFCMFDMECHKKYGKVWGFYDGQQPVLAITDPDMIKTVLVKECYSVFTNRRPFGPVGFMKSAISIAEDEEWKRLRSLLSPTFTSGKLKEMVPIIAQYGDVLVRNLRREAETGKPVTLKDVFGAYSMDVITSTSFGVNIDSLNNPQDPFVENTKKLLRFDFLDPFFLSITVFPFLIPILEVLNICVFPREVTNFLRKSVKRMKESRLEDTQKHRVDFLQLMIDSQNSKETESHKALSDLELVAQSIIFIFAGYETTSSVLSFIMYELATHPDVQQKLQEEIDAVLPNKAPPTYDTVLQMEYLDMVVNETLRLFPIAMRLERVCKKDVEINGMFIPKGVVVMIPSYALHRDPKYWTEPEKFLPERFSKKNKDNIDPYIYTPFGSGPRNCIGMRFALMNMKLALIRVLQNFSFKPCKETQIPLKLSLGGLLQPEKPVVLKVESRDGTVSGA

As for `C=CCO`, the Potency in assay [1] was > 92 µM (inactive). Moreover, the Potency result in assay [2], in assay [6], in assay [7], in assay [8], in assay [9] and in assay [10] was “inactive” throughout. Also, the Potency result in assay [11], in [12] and in assay [13] was “inactive” throughout. For the same compound, the result in assay [3], in assay [5] and in assay [17] was inactive. For the same compound, the caspase-3 activation in [4] was 2.82% (inactive). Further, the max response in assay [14] was -10.3%; in [15], 1.87%; in [16], 7.67% (inactive).
Consider `ClC(Cl)C(Cl)Cl`, for which the Potency in assay [1] was > 92 µM (inactive). The Potency entry in assay [2], in assay [6], in [7], in assay [18], in [8] and in [9] was “inactive” throughout. In addition, the Potency result in [10], in assay [11], in assay [12], in [13] and in assay [19] was “inactive” in each case. Further, the compound was called inactive in [3], in [5] and in assay [17]. The caspase-3 activation in [4] is 1.02% (inactive). The max response in assay [14] was -4.19%; in [15], -2.39%; in [16] it was 4.18% (inactive). Besides, the activity change % (negative = inhibition) in assay [20] is 0.5% (inactive).
For `COc1c(C(C)(C)C)cc([N+](=O)[O-])c(C)c1[N+](=O)[O-]`, the Potency in assay [1] is > 92 µM (inactive). Besides, the Potency result in [2], in [6], in [7], in assay [18], in assay [8] and in [9] was “inactive” throughout. The Potency entry in assay [10], in assay [11], in [12], in [13] and in assay [19] was “inactive” each time. Moreover, the result in [3], in assay [5] and in assay [17] was inactive. Also, the caspase-3 activation in assay [4] is -1.52% (inactive). Also, the max response in [14] was -3.49%; in [15], -1.47%; in assay [16] it was -14.3% (inactive). In addition, in [20], the activity change % (negative = inhibition) is 24.1% (inactive).
As for `ClC(Br)Br`, the Potency in assay [1] is > 92 µM (inactive). Also, the Potency entry in assay [2], in [6], in [7], in assay [18], in assay [8] and in [9] was “inactive” each time. Moreover, the Potency result in assay [10], in [11], in [12], in assay [13] and in assay [19] was “inactive” throughout. Further, the compound was called inactive in assay [3], in assay [5] and in assay [17]. The caspase-3 activation in assay [4] was 0.0387% (inactive). Further, the max response in assay [14] was -3.88%; in [15], -8.78%; in assay [16] it was 0.0478% (inactive). Also, the activity change % (negative = inhibition) in [20] was 16% (inactive).
With `Brc1ccc(Oc2ccc(Br)cc2Br)c(Br)c1`, the Potency in assay [1] is > 92 µM (inactive). In addition, the call in [3], in assay [5] and in assay [17] was inactive. The Potency entry in assay [6], in assay [7], in assay [18], in assay [8], in assay [9] and in assay [10] was “inactive” each time. Moreover, the Potency entry in assay [11], in [12], in [13] and in assay [19] was “inactive” each time. Besides, the activity change % (negative = inhibition) in assay [20] was 4.48% (inactive).
Take `CC(C)(COCC1CO1)COCC1CO1` (stereo not drawn): the Potency entry in assay [2], in [6], in assay [7], in assay [18], in assay [8] and in assay [9] was “inactive” throughout. Also, the Potency entry in assay [10], in assay [11], in [12] and in [13] was “inactive” in each case. Also, the call in [3], in [5] and in assay [17] was inactive. For the same compound, in [4], the caspase-3 activation is 14.4% (inactive). Moreover, the figures for the max response in assay [15] and in assay [16] were 21.1% and 6.95% (inactive), respectively. Moreover, the activity change % (negative = inhibition) in [20] is -13.4% (inactive).
In the case of `O=[N+]([O-])c1ccc(O)c([N+](=O)[O-])c1`, the compound was called inactive in [3] and in assay [17]. Besides, in assay [4], the caspase-3 activation is -6.84% (inactive). Besides, the Potency result in assay [6], in assay [7], in assay [18], in assay [8], in [9] and in assay [10] was “inactive” each time. The Potency entry in assay [11], in assay [12] and in assay [13] was “inactive” throughout. The max response is -6.65% in [14], -0.361% in assay [15] and 9.93% (inactive) in [16].
With `c1ccc(OCC2CO2)cc1` (stereo not drawn), in assay [1], the Potency is > 92 µM (inactive). For the same compound, the Potency entry in assay [2], in assay [6], in assay [7], in assay [18], in assay [8] and in assay [9] was “inactive” each time. The Potency result in assay [10], in assay [11], in assay [12] and in assay [13] was “inactive” in each case. Also, the compound was called inactive in assay [3], in assay [5] and in assay [17]. Moreover, in assay [4], the caspase-3 activation was 1.63% (inactive). For the same compound, the max response in [14] is 6.69%; in assay [15], 6.84%; in assay [16], -20.9% (inactive). Moreover, in [20], the activity change % (negative = inhibition) was 6.77% (inactive).
